DAGLB inhibitor = diacylglycerol lipase beta (human) inhibition; Q8NCG7; HEK293T DAGLB membrane lysate, EnzChek fluorogenic substrate; inhibition, % at 5.17 µM; hit rate 0.059% among 340,000; AID 504411; in the data active = inhibition above about 34%;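 note: 0% = enzyme with vehicle and 100% = wells lacking enzyme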
Myeloid diff MLP = promotes myeloid progenitor differentiation; ER-HoxA9 myeloid progenitors, lysozyme-GFP differentiation, flow cytometry; calls only at 10 µM; hit rate 1% among 360,000;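 active = normalized GFP-positive differentiation at or above the plate's own cutoff, the solvent-only control mean plus 3 SD; inconclusive = no clear call, values can overlap the other calls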;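 note: cells exposed to compound for four days before flow analysis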
H9c2 protect = modulators protecting cardiomyocytes from myocardial damage; H9c2 cardiomyocytes, H2O2 injury protection, ATPLite, 2 h; protection from H2O2 cell death, % at 20 µM; hit rate 0.63% among 360,000; AID 588492;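 active = compounds giving at least 50% protection of heart cells from peroxide-induced death in the single-dose screen, raw or plate-pattern-corrected value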;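 note: 0% = DMSO wells with peroxide and 100% = DMSO wells without peroxide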
sPLA2-III inh = Inhibits HGIII-sPLA2 liposome hydrolysis, primary screen | Q9NZ20 | QFRET BODIPY PC-A2 liposome hydrolysis, fluorescence | inhibition, % at 12.2 µM | hit rate 0.56% among 370,000 | AID 743126;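 active = inhibition above mean plus 3 SD of compounds lying within the high and low control bounds, cut at about 19% in these data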;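 note: 0% = median of test compound wells and 100% = no enzyme DMSO wells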
Target sequence (Q9NZ20 whole entry, looked up): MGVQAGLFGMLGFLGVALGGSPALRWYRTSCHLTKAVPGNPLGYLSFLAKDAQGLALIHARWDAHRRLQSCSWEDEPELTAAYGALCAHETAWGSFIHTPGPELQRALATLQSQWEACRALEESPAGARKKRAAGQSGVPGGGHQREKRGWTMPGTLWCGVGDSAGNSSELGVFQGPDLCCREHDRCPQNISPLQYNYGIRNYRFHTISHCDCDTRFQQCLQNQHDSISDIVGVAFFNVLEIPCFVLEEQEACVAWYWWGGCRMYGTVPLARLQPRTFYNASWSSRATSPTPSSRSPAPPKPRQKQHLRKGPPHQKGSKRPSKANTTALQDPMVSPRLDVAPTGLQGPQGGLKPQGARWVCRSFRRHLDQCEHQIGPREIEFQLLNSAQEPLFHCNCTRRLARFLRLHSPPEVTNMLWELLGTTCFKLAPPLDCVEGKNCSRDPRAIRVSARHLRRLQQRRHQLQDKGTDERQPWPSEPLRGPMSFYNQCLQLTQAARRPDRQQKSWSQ
Rtt109 Vps75 = C. albicans Rtt109 histone acetyltransferase inhibition; purified Rtt109/Vps75, ThioGlo CoA-SH fluorescence, 4 h; inhibition, % at 34.9 µM; AID 540336; hit rate 0.16% among 330,000;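 active = inhibition of at least 50% in every replicate; inconclusive = best replicate reaches 50% inhibition but some replicates fall short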
ABHD5 PLIN5 PPI = blocks binding of human ABHD5 to perilipin-5; AID 602281; Split G. princeps luciferase complementation, luminescence, 4 h; hit rate 0.78% among 360,000; inhibition, % at 4 µM;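 active = inhibition above the mean inhibition across every tested compound plus 3 SD, cut at about 22% in these data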;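 note: 0% = DMSO only wells and the 100% control is not disclosed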
ABHD5 PLIN5 conf = confirmation of human ABHD5-PLIN5 interaction inhibitors. shares compounds with ABHD5 PLIN5 PPI. biochemical ABHD5-PLIN5 interaction, luminescence. inhibition, % at 4 µM. hit rate 67% among 2,200; in the data active = inhibition above about 23%;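 note: 0% = DMSO vehicle wells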
HNF4 split-luc = HNF4 split-luciferase signal hit, counter-screen; hit rate 77% among 2,200; inhibition, % at 4 µM; shares compounds with ABHD5 PLIN5 PPI; AID 651674; HNF4 dimerization, luminescence, biochemical;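 active = mean inhibition across replicate wells exceeding the computed hit threshold, cut at about 13% in these data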;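 note: light from luciferase halves that rejoin when HNF4 fusion proteins dimerize; 0% = DMSO only wells and the 100% control is not given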
Starred values were filed as active, the others as inactive; i = inactive; ? = inconclusive; . = no result shown. The list is not random: actives were taken first. Their share in the collection is about 2.9%.

SMILES	DAGLB inhibitor	Myeloid diff MLP	H9c2 protect	sPLA2-III inh	Rtt109 Vps75	ABHD5 PLIN5 PPI	ABHD5 PLIN5 conf	HNF4 split-luc
Nc1cccc([N+](=O)[O-])c1	0	i	-1	6	-1	7	.	.
Cn1c(SCC(=O)Nc2ccc(C(=O)O)cc2)nnc1-c1ccccn1	.	.	.	17	.	.	.	.
CC(C)(C)NC(=O)C(c1cccc2ccccc12)n1c(=O)c(-c2ccco2)nc2ccccc21 (stereo unspecified)	.	i	.	-15	.	67*	69*	13*
COc1ccccc1Nc1nc2c(C)cccc2cc1C#N	-2	i	-12	0	-2	8	.	.
COc1ccc(NC(=O)C(c2ccc(C#N)cc2)n2c(=O)c(-c3ccco3)nc3ccccc32)cc1 (stereo unspecified)	.	i	.	-12	.	24*	22*	1
CC1CN(Cc2c(O)ccc3c2oc(=O)c2ccccc23)CC(C)O1 (stereo unspecified)	-4	i	13	10	6	49*	72*	44*
CC(=O)Oc1ccc2c(c1)OC(c1ccccc1)CC21CC(C)(C)NC(=O)N1 (stereo unspecified)	0	i	-1	-7	-11	-2	.	.
COc1ccccc1NC(=O)COc1ccccc1	-3	i	-7	-2	-5	5	.	.
CC(=O)c1ccc(N2C(=NC(=O)C3CCCCC3)SC3CS(=O)(=O)CC32)cc1 (stereo unspecified)	0	i	2	-5	-5	3	.	.
COc1ccc(/C=C/C(=O)OCC(=O)NC(C)CCc2ccccc2)cc1 (stereo unspecified)	-4	i	-7	-4	2	-3	.	.
O=C(/C=C/c1ccccc1Cl)c1ccccc(=O)c1O	15	i	70*	9	-4	33*	59*	43*
CCn1cc(C2C3=C(CC(C)(C)CC3=O)N(c3ccccc3)C3=C2C(=O)CC(C)(C)C3)c(C)n1	1	i	12	5	4	7	.	.
COc1ccc(/C=C/C(=O)c2ccc(C(=O)/C=C/c3ccc(OC)c(OC)c3)cc2)cc1OC	-8	i	15	-4	1	55*	98*	91*
COc1cccc(C=C(C(C)=O)C(=O)c2ccccc2)c1	.	i	.	-3	.	77*	87*	80*
CN(Cc1ccccc1)C(=O)c1ccc(NC(=O)Cc2cccc(NC(=O)C3CCN(C(=O)C4CC4)CC3)c2)cc1	-2	i	0	-15	4	-7	.	.
COc1ccc(/C=C2\CCC/C(=C\C=N\N(C)C)C2=O)cc1	4	i	-27	-1	0	36*	36*	72*
O=C(Cn1c(=O)n(Cc2ccco2)c(=O)c2ccccc21)Nc1cccc(Cl)c1	-2	i	10	-1	10	42*	18	10
CCOc1ccc(NC(=O)CN2C(=O)C(C)SC(C)C2=O)cc1 (stereo unspecified)	2	i	4	-4	9	1	.	.
Cc1cc(C(=O)COC(=O)c2ccc(O)cc2)c(C)n1-c1ccccc1F	-2	i	-28	-33	2	-3	.	.
COc1ccc(C=C2CS(=O)(=O)CC(=Cc3ccc(OC)cc3)C2=O)cc1	1	i	-13	-16	.	94*	103*	105*
CCn1c(C)nc2cc(C(=O)OCCC(F)(F)F)ccc21	-1	i	7	-6	-2	5	.	.
Cn1cnc([N+](=O)[O-])c1S(=O)(=O)Oc1cccc2ccccc12	-7	?	-21	0	6	76*	76*	106*
CCOC(=O)CSc1nnc(NCC(=O)OC)c(=O)[nH]1	-2	i	22	-3	-101	26*	41*	80*
O=C(C=Cc1ccccc1)c1cccs1	0	i	-2	-2	-8	59*	71*	64*

Bioassay records deposited in PubChem by several laboratories.
